Bioassay records from PubChem BioAssay.
NIH3T3 tox = kills NIH 3T3 cells. AID 1345082. NIH 3T3 viability, CellTiter-Glo ATP luminescence, 48-72 h. Potency, µM (top dose mostly 96.7 µM), actives largely listed as inhibitors. 4.3% of 94,000 active; further: nearly all actives have a fitted effect of over 55% in size
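Cytotoxicity is measured as loss of cellular ATP: NIH 3T3 cells (400/well) are exposed to compound for 48 or 72 hr at 37 °C, then CellTiter-Glo luminescence is imaged after 10 min at room temperature.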
HEK293 tox = kills HEK 293 cells. HEK 293 viability, ATP luminescence (CellTiter-Glo), 48-72 h. 6.6% of 94,000 active. Potency, µM (doses to about 115 µM), most hits filed as inhibitors; further: nearly all actives have a fitted effect of over 60% in size
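qHTS cytotoxicity; HEK 293, 250 cells/well; compound pinned; 48 or 72 hr, 37 degree Celsius, 5% CO2, 95% humidity; CellTiter-Glo, 10 min RT; luminescence (ATP).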
hNpr1 antagonist = blocks ANP-stimulated signaling of human Npr1 receptor; 1.6% of 76,000 active; Potency, µM (doses to about 46.3 µM), most hits filed as inhibitors; P16066; HEK293 hNpr1 GloSensor cGMP, ANP-stimulated luminescence; calls by dose curve; further: nearly all actives have a fitted effect of over 60% in size
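HEK293 cells stably expressing human Npr1 and cGMP GloSensor pGS-40F, loaded 2 h with 2% GloSensor reagent, given compound 30 min at room temperature. Luminescence read before and 20 min after 0.1 nM hNppA.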
FLuc inh = blocks purified firefly luciferase enzyme activity; AID 1347043; purified P. pyralis luciferase, luminescence, biochemical; 2.5% of 76,000 active; Potency, µM (series often up to 115 µM), actives largely listed as inhibitors; P08659; further: nearly all actives have a fitted effect of over 65% in size
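Cell-free enzyme assay, 10nM P. pyralis luciferase, luciferin and ATP each at 10uM. Inhibition profiled over a 6-point titration, read as luminescence.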
GPT2 inhibitor = inhibitors of human GPT2 alanine aminotransferase. 0.25% of 100,000 active. Potency, µM (highest dose often 57.7 µM), usual class: inhibitors. Q8TD30. Recombinant GPT2, coupled pyruvate oxidase/HRP Amplex Red fluorescence; further: nearly all actives have a fitted effect of over 60% in size
Target sequence (Q8TD30 whole entry, looked up): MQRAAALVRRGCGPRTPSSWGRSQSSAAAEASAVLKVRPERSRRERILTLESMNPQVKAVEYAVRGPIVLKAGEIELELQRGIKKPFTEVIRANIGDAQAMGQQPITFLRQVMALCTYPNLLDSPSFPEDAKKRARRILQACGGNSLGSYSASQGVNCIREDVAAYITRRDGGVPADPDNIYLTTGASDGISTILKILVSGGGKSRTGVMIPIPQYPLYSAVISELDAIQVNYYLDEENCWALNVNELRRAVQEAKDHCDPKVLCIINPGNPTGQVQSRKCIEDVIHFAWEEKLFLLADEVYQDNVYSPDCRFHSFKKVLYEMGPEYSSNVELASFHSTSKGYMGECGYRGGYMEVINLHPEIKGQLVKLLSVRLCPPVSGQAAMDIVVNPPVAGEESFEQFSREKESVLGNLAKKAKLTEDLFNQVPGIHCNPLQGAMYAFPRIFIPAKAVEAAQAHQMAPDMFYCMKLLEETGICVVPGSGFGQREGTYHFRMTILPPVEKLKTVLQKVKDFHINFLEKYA
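Fluorescence of coupled pyruvate oxidase/HRP/Amplex Red system (50uM Amplex, 30 min, dark) reports pyruvate formed by GPT2. Enzyme reaction: 10ng/uL GPT2, 2mM L-alanine, 250uM a-KG, 30 min room temperature, pH 7.5; 50uM AOA control.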
Large screens that a line does not name were inactive. Only some compounds are listed: those with a hit (about 10% of all), similar ones and a draw of the others. Unless noted, the call rests on the fitted dose curve; in most records, active means well fitted curve in the direction sought with a large enough effect; inconclusive means small, poorly fitted or top-dose-only effect, or another doubt; inactive means no such curve, though single readings can be large; an effect the other way counts as inactive or inconclusive.

c1ccc(COc2ccccc2CN2CCC3(CCNCC3)C2)cc1	NIH3T3 tox 22µM, HEK293 tox 28µM
O=C(c1cscn1)N1CCC2(COc3ncccc3S(=O)(=O)N2)C1 (centres undefined)	none (no result: hNpr1 antagonist, FLuc inh)
CC1CCN(C(=O)c2cc3c(s2)CCN(C(=O)c2ccc(Cl)cc2)C3)CC1	NIH3T3 tox inconclusive, HEK293 tox 40µM
Cn1ncc2c(C(=O)NCc3cccs3)cc(-c3ccc(Cl)cc3)nc21	NIH3T3 tox inconclusive, HEK293 tox inconclusive (no result: hNpr1 antagonist, FLuc inh)
COc1ccc(NC(=O)N2Cc3[nH]cnc3C[C@H]2c2nc(-c3ccc4ccccc4c3)no2)cc1	NIH3T3 tox inconclusive, HEK293 tox inconclusive
O=C(CC[C@@H]1CNC(=O)[C@@H]2C[C@H](NCc3ccccn3)CN12)NCc1ccc(F)cc1	NIH3T3 tox inconclusive, HEK293 tox inconclusive
Cc1ccc(-c2cc(C(=O)NCC(F)F)nn3cnnc23)cc1	none (no result: hNpr1 antagonist, FLuc inh)
CCC(C)Nc1ccc2nncn2n1 (centres undefined)	none
O=C(Cc1ccccn1)N1CCCC(C(=O)N2CCCC2c2nc3ccncc3[nH]2)C1 (centres undefined)	none (no result: hNpr1 antagonist, FLuc inh)
Cc1ccc2nc([C@H]3CCN(C(=O)c4ccccc4)C3)[nH]c2c1	HEK293 tox inconclusive, GPT2 inhibitor inconclusive
CCn1c2ccccc2c2cc(C(=O)N3C[C@@H](Oc4ccccc4)C[C@@H]3C(=O)NC)ccc21	NIH3T3 tox inconclusive, HEK293 tox 35µM, FLuc inh inconclusive
O=C(NC1CC1)C1CCN(C(=O)c2ncn3c2COC(c2ccc(F)cc2)C3)CC1 (centres undefined)	FLuc inh 35µM
Cc1noc(C)c1-c1cc(-c2cccc(N3CCOCC3)c2)cn2cncc12	NIH3T3 tox 17.8µM, HEK293 tox inconclusive
Fc1ccc(CN2CCOC[C@H]2c2ncc(-c3cccc(Cl)c3)[nH]2)cc1	NIH3T3 tox 71µM, HEK293 tox inconclusive, hNpr1 antagonist inconclusive
Cc1cc(C)c(C)c(S(=O)(=O)NC2CCN(c3ccc(=O)n(CC4CC4)n3)CC2)c1C	NIH3T3 tox inconclusive, HEK293 tox 31.6µM, hNpr1 antagonist inconclusive
CC(=O)N1CC2(CCN(CC3CC3)C2)Cc2ccccc21 (centres undefined)	none (no result: hNpr1 antagonist, FLuc inh)
O=C(Nc1ccc(Cl)cc1)c1nc2c(o1)CCN(Cc1cccc(O)c1)CC2	NIH3T3 tox inconclusive, HEK293 tox 32µM, hNpr1 antagonist 2µM, FLuc inh 25µM
CC1=C[C@@H](CC#N)[C@H](C(C)C)C[C@H]1CC(=O)N1CCN(c2ncccn2)CC1	NIH3T3 tox inconclusive, HEK293 tox inconclusive, hNpr1 antagonist inconclusive
CN1Cc2c(cc(N3CCOCC3)nc2-c2cnn(C)c2)C1=O	NIH3T3 tox 25.1µM, HEK293 tox inconclusive
O=C(NCCc1ccccn1)c1nc(-c2ccccc2)cc2[nH]ccc12	NIH3T3 tox inconclusive, HEK293 tox 79.4µM, FLuc inh inconclusive
Cc1ccc(NC(=O)N2CCC(Oc3ncccc3C(=O)N(C)C)C2)cc1 (centres undefined)	none
CC1(C)CC2CC(C)(CN2C(=O)CC(c2ccccc2Cl)c2c[nH]c3ccccc23)C1 (centres undefined)	NIH3T3 tox inconclusive, HEK293 tox 25µM
O=c1n(-c2ccc(F)cc2F)nc2n1CCN(Cc1ccc(F)cc1)C2	NIH3T3 tox inconclusive, HEK293 tox 50.1µM
Cc1cccc(C(=O)N2CCN(C(=O)c3nnn4c3COC(c3ccc(Cl)cc3)C4)CC2)c1 (centres undefined)	HEK293 tox inconclusive
Cn1ccc(NCc2nc3c(n2Cc2ccccc2)C(=O)N(Cc2cccc(Cl)c2)CCN3)n1	NIH3T3 tox inconclusive, HEK293 tox inconclusive
C[S+](=O)([O-])c1cccc(-c2nnc3ccc(C(=O)NC4CCCC4)cn23)c1	none (no result: hNpr1 antagonist, FLuc inh)
COc1cc(CNC(=O)c2cc(-c3ccc(Cl)cc3Cl)nc3c2cnn3C)cc(OC)c1	NIH3T3 tox inconclusive, HEK293 tox 45µM (no result: hNpr1 antagonist, FLuc inh)
CNC(=O)c1cc(C2CC2)nc2onc(C3CCCN(C(=O)Cc4ccc(F)cc4)C3)c12 (centres undefined)	HEK293 tox inconclusive (no result: hNpr1 antagonist, FLuc inh, GPT2 inhibitor)
CC(C)CNC(=O)c1cc(-c2ccsc2)nc2c1cnn2C	NIH3T3 tox inconclusive, HEK293 tox 70.8µM (no result: hNpr1 antagonist, FLuc inh)
COc1ccc(C(=O)N2C[C@@H](F)[C@@H](OCc3nc4ccc(F)cc4[nH]3)C2)cc1	HEK293 tox inconclusive, FLuc inh 39.8µM
CC(=O)NC1CCN(C(=O)N2CC3CC(C2)[C@H]2CCCC(=O)N2C3)CC1 (some centres undefined)	GPT2 inhibitor inconclusive
CC(C)(C)c1ccc(-c2cc(C[C@H]3CNCC[C@H]3CC(=O)O)no2)cc1	HEK293 tox inconclusive, FLuc inh inconclusive
COc1ccc(-c2ccc3ncc(Nc4ccnc(N5CCOCC5)c4)n3n2)cn1	NIH3T3 tox 22µM, HEK293 tox 28µM
Cc1cc(NC(=O)CN2C(=O)NC3(CCCCC3)C2=O)ccc1Br	NIH3T3 tox inconclusive, HEK293 tox inconclusive
CN1C(=O)c2sccc2N(C)c2nc(Nc3ccc(S(N)(=O)=O)cc3)ncc21	none (no result: NIH3T3 tox, HEK293 tox, hNpr1 antagonist, FLuc inh)
COc1ccc(CNC(=O)C2CCCN(c3nccc(Nc4ccccc4F)n3)C2)cc1 (centres undefined)	NIH3T3 tox 10µM, HEK293 tox 28µM (no result: hNpr1 antagonist, FLuc inh)
O=C(Nc1ccccc1)c1nc2c(o1)CCN(Cc1ccc(F)c(Cl)c1)CC2	NIH3T3 tox inconclusive, HEK293 tox inconclusive, hNpr1 antagonist 4µM, FLuc inh 8.9µM
CN1CCN(c2ccc(-c3cn(C)c(=O)n4cc(CNc5ccccc5)nc34)cn2)CC1	NIH3T3 tox 50.1µM, HEK293 tox 70.8µM
O=C(Nc1cc(-c2cccnc2)nn1-c1ccccc1)c1cccc(Cl)c1	NIH3T3 tox inconclusive, HEK293 tox inconclusive (no result: hNpr1 antagonist, FLuc inh)
CCn1c(=O)c2c(cc(C)n2C)n(CC(=O)Nc2ccc(F)cc2F)c1=O	none
c1ccc(CCN2CCNc3cc(NCc4cccnc4)ncc3C2)cc1	NIH3T3 tox 50µM, HEK293 tox 50µM
CC1=C[C@@H](CNC(=O)CCC(=O)O)[C@H](C(C)C)C[C@H]1CC(=O)N(C)Cc1ccccc1	none
CCCS(=O)(=O)N1CCC(Oc2nccnc2N2CCOCC2)C1 (centres undefined)	none
Cc1ccc(NC(=O)C2CCN(C(=O)c3ncn4c3COC(c3ccc(F)cc3)C4)CC2)cc1Cl (centres undefined)	NIH3T3 tox inconclusive, HEK293 tox inconclusive, FLuc inh 28µM
C=C(F)c1sc(CNCCCNc2cc(=O)c3ccccc3[nH]2)c(C)c1Br	none (no result: NIH3T3 tox, HEK293 tox, hNpr1 antagonist, FLuc inh)
CCC[C@H]1CN(C(C)=O)C[C@@H]1NC(=O)c1ccc(N2CCCC2=O)cc1	none
CC(C)Cc1cc(C(=O)NCc2nc(Cc3cccs3)no2)on1	none
Cc1cc(NC(=O)CN2C(=O)NC(c3ccc(Cl)cc3)C3=C2COC3=O)ccc1Br (centres undefined)	NIH3T3 tox 25µM, HEK293 tox inconclusive
COCCc1noc(C2CNC2)n1	NIH3T3 tox 18µM, HEK293 tox 8.9µM
CN(C)c1ccc(-c2nnc([C@H]3CCN(CC4CC4)C3)o2)cc1	none
